RORg inh – inhibitors of mouse ROR gamma transcriptional activity. Drosophila S2 Gal4-RORgamma UAS-luciferase reporter, 20 h. Potency, µM (series often up to 53.6 µM), without a hit: top-dose activity change, negative = inhibition, most hits filed as inhibitors. 310,000 compounds, 5.4% hits. AID 2551; also: nearly all actives have a fitted effect of over 60% in size
Target sequence (P51450 whole entry, looked up, the tested form may be a part): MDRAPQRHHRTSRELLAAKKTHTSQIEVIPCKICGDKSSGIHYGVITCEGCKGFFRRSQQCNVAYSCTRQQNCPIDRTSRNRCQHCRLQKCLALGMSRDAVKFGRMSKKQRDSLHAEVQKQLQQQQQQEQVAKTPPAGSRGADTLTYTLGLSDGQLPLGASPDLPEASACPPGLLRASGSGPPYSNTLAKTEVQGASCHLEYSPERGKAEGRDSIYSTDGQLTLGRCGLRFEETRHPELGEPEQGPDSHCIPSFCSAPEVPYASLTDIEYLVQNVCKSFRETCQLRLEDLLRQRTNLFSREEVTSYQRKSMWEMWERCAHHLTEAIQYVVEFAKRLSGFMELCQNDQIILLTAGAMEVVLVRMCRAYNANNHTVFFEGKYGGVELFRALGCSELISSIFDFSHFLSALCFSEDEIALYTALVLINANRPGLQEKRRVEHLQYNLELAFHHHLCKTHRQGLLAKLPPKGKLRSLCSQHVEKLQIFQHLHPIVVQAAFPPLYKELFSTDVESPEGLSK
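ROR gamma transcriptional activity was tracked as Gal4-UAS luciferase output in stably transfected Drosophila Schneider cells, with compound added 1 hr before 700 uM copper sulfate induction and a 20 hr ambient-temperature incubation.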
TDP1 cell noCPT – qHTS for Inhibitors of human tyrosyl-DNA phosphodiesterase 1 (TDP1): qHTS in cells in absence of CPT; DT40 Tdp1-/- hTDP1 cells, no CPT, ATP luminescence, 48 h; Potency, µM (top dose mostly 46.2 µM), for inactives: at the highest dose activity change, negative = growth inhibition, hits mostly inhibitors; 420,000 compounds, 15% hits; also: nearly all actives have a fitted effect of over 55% in size
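Growth of hTDP1-complemented DT40 Tdp1-knockout cells is measured by ATP luminescence after at least 48 hr compound exposure at 37 °C, with DMSO substituting for the 20 nM CPT used in the parallel screen.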
ELG1 repair inh – inhibitors of ELG1-dependent DNA repair in HEK293T cells; HEK293T ELG1-luciferase reporter, luminescence, 16 h; DNA damage induced by 5-fluorouridine; Potency, µM (highest dose often 46.1 µM), without a hit: top-dose activity change, negative = inhibition, actives largely listed as inhibitors; 330,000 compounds, 2.3% hits; AID 504467; also: nearly all actives have a fitted effect of over 55% in size
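In this reporter screen, reduction of luminescence relative to DMSO vehicle indicated activity. Compounds and 5-fluorouridine were added together to 2,000 cells per well, incubated for 16 hr at 37 °C, then developed with ONE-Glo.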
12-LOX inh – blocks human arachidonate 12S-lipoxygenase | P18054 | purified 12hLO, xylenol orange hydroperoxide absorbance | Potency, µM (doses to about 108 µM), for the others: at the top dose activity change, negative = inhibition, most hits filed as inhibitors | 580,000 compounds, 1.1% hits
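Hydroperoxide product was detected by ferrous iron/xylenol orange as the 573 to 405 nm absorbance ratio. Arachidonic acid at 40 uM (final) was turned over for 30 min at room temperature by 150 nM human 12hLO, pH 7.0 Hepes buffer, after 15 min compound preincubation.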
TDP1 cell CPT – DT40-hTDP1 cell growth loss with CPT. 420,000 compounds, 12% hits. Potency, µM (series often up to 46.2 µM), without a hit: at the top dose activity change, negative = growth inhibition, most hits filed as inhibitors. chicken DT40 Tdp1-/-;hTDP1 cells + 20 nM CPT, ATP luminescence, 48 h; also: nearly all actives have a fitted effect of over 55% in size
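Cell growth measured by CellTiter-Glo luminescence after a minimum 48 h, 37 C compound exposure with 20 nM CPT in Tdp1-knockout DT40 cells stably expressing hTDP1, seeded 400/well; qHTS titration format.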
Gal4-VP16 FLuc – counter-screen for ROR gamma inhibitors: Gal4-VP16 reporter; 310,000 compounds, 3.5% hits; Potency, µM (highest dose often 53.6 µM), without a hit: at the highest dose activity, negative = inhibition, actives largely listed as inhibitors; Drosophila S2 Gal4-VP16 UAS-luciferase, luminescence, 20 h;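 also: Gal4-VP16 expression switched on by copper sulfate through the metallothionein promoter; nearly all actives have a fitted effect of over 50% in size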
* marks the source's active call; other numbers are inactive results; i = inactive; ? = inconclusive; · = no result shown; ! = not active in a repeat; [ ] = dose if it differs, or a comment. Shown are actives, neighbours in structure and some others; about 15% of the full set was active somewhere. Calls follow the shape of the dose curve; as a rule, active = well fitted curve in the direction sought with a large enough effect; inconclusive = small, poorly fitted or top-dose-only effect, or another doubt; inactive = no such curve, though single readings can be large; an effect the other way counts as inactive or inconclusive. % is scaled to controls: 0 for no effect and ±100 for the full control effect; potency is read from the fitted curve at half-maximal effect.

SMILES | RORg inh | TDP1 cell noCPT | ELG1 repair inh | 12-LOX inh | TDP1 cell CPT | Gal4-VP16 FLuc
COc1ccc(C[C@H]2CN3C(=NC[C@@H]3Cc3ccc(O)cc3)N2C[C@H](C)NC(=O)CCC2CCCCC2)cc1 | 10% | 16µM* | -8% | -23% | 8.2µM* | 2%
Cc1nn(CCC(N)=S)c2nc(-c3cccs3)cc(C(F)(F)F)c12 | 7.1µM* | ? | ? | ? | ? | 6.3µM*
Cc1cc(C)c(NC(=O)Nc2ccc3c(c2)OCO3)c(C)c1 | 32% | ? | ? | i | 12µM* | -16%
Cc1cccc(NC(=O)CCc2ccc(N3C(N)=NC(N)=NC3(C)C)cc2)c1 | · | 0.37µM* | · | 17% | 0.33µM* | ·
O=C(c1ccc(F)c(F)c1Nc1ccc(I)cc1F)N1CC(O)([C@H]2CCCCN2)C1 | · | · | · | -2%[57.4 µM] | · | ·
CCN1CCN(c2ncc3c(n2)CCN(Cc2ccc(Br)s2)C3)CC1 | · | 10µM* | · | ? | 13µM* | ·
Cc1nnc2n(Cc3ccccc3)c(=O)c3c4c(sc3n12)COC(C)(C)C4 | ? | ? | -29% | 70% | -12% | -26%
CC1(C(=O)NCC2CCOCC2)Cc2c(-c3cccc(C(F)(F)F)c3)ccnc2O1 (stereo not given) | · | 3.3µM* | · | 2% | 5.2µM* | ·
COc1ccc(/C=C2\CCCC3C2=NN(C(=O)CSc2n[nH]c(N)n2)C3c2ccc(OC)cc2)cc1 (stereo not given) | 29% | ? | 0% | -2% | 23µM* | -7%
O=C1Nc2cnccc2C2(CCN([S+](=O)([O-])c3cccc(C(F)(F)F)c3)C2)O1 (stereo not given) | · | · | · | 47% | · | ·
CC(C)(C)OC(=O)N1CCC(c2c(C(=O)O)cnn2-c2ccc(Cl)cc2)CC1 | 28% | -15% | 3% | ? | -12% | -3%
COc1ccccc1CNC(=S)NC1CCCCC1 | 2.2µM* | ? | -14% | ? | ? | 10µM*
COc1ccc(C(=O)C2CCCN(C(=O)c3cccnc3OC)C2)cc1F (stereo not given) | 13% | -6% | -27% | 15% | -16% | -14%
CC1(c2ccccc2)N(Cc2ccccc2C#N)C(=O)OC12CCN(c1ccncc1)CC2 (stereo not given) | · | · | · | 4%[176 µM] | · | ·
COc1cccc(-c2nc(N3CCCCC3)c3ccccc3n2)c1O | · | 21µM* | · | 10% | 26µM* | ·
COc1ccc(-c2csc(N(CCCN(C)C)C(=O)c3ccc(C(C)(C)C)cc3)n2)cc1 | 18% | ? | ? | -17% | ? | ?
COc1cccc(CN(C)Cc2c(O)ccc3ccccc23)c1 | ? | -18% | -9% | 10µM* | ? | 5%
CN1CCN(c2ccccc2NC(=O)C(Cc2ccccc2)n2cccc2)CC1 (stereo not given) | 23% | ? | -20% | 3% | 26µM* | -6%
Cc1cc(C)cc(C(=O)NCc2ccco2)c1 | · | · | · | 13% | · | ·
O=C(NC(=S)Nc1ccc(N2CCCC2)cc1)c1ccc(F)cc1 | 2.5µM* | -22% | -2% | ? | -18% | 5.6µM*
O=C(COc1ccc2nc3n(c(=O)c2c1)CCC3)NC1CCCC1 | · | · | · | 13% | · | ·
COc1ccc(C2(C(=O)N3CCC(Cc4ccccc4)CC3)CCOCC2)cc1 | · | · | · | 0%[6.33 µM] | · | ·
Cc1cccc(Cn2c(CN3CCOCC3)nc3c2c(=O)[nH]c(=O)n3C)c1 | · | · | · | 14% | · | ·
Cc1ccc(CNC(=O)c2c(Nc3ccccc3C)sc(C(=O)c3ccc(F)cc3)c2N)cc1 | · | 15µM* | · | ? | ? | ·
C(=C\c1ccccc1)/CN1CCN(C(c2ccnc3ccccc23)c2nnnn2-c2ccc3c(c2)OCCO3)CC1 (stereo not given) | · | 21µM* | · | ? | 16µM* | ·
SMILES | RORg inh | TDP1 cell noCPT | ELG1 repair inh | 12-LOX inh | TDP1 cell CPT | Gal4-VP16 FLuc
O=C(COCc1cc(-c2ccc(F)cc2)on1)Nc1cc(F)ccc1F | · | -30% | · | -14% | -28% | ·
Cc1nc(Nc2ccc(Cl)cc2Cl)sc1C(=O)Nc1ccccc1 | ? | 18µM* | ? | -20% | 26µM* | ?
CN(Cc1ccccc1C(F)(F)F)C(=O)C1CCN(Cc2cccnc2)CC1 | · | · | · | -2% | · | ·
O=C(COc1ccc(-c2nnc3n2CCCC3)cc1)N1CCN(c2ccc(F)cc2)CC1 | · | · | · | 28% | · | ·
Cc1cc(OCC(=O)Nc2ccncc2)ccc1Br | -24% | 23µM* | ? | 468% | ? | ?
CC(C)(C)OC(=O)N(CCc1ccccc1)Cc1ccccc1OCc1cccc(NC(=O)/C=C/c2ccccc2)c1 | · | 7.3µM* | · | 0% | 9.2µM* | ·
COC(=O)C(C)OC(=O)c1c[nH]c2cc(Br)c(Br)cc12 (stereo not given) | · | · | · | -27% | · | ·
COc1ccc(-c2ccnc3nc(C4CC4)nn23)cc1 | · | · | · | -15% | · | ·
COc1cc(CNC(=O)c2cc(-c3ccc(F)cc3C)n[nH]2)cc(OC)c1 | · | ? | · | 3% | ? | ·
Cc1ccc(NC(=O)CN2C(=O)N/C(=C/c3cc(C)n(-c4cccc(C(=O)O)c4)c3C)C2=O)cc1 | 3% | -2% | -16% | 18µM* | 2% | 3%
CC1(C(=O)OCC(=O)NCCNC(=O)COC(=O)C2(C)CC2(Cl)Cl)CC1(Cl)Cl (stereo not given) | -15% | 16µM* | 16% | 0% | ? | 0%
CC[C@@H](NCCCn1ccc(NC(=O)OCc2ccccc2)nc1=O)c1ccccc1 | · | 16µM* | · | -7% | ? | ·
CCc1noc(C)c1C(=O)NCCN1C(=O)S/C(=C\c2ccc(OC)cc2)C1=O | · | 16µM* | -5% | -10% | 23µM* | ·
CCc1c(C)nc(SCC(=O)Nc2oncc2-c2ccccc2)[nH]c1=O | · | · | · | -8% | · | ·
Nc1nc(=S)[nH]c(N)c1N | · | -21% | · | · | 3% | ·
CSc1ccc(CCNc2ncnc3onc(-c4ccc(Cl)cc4)c23)cc1 | · | 10µM* | · | -13% | 16µM* | ·
CC(C)=CCc1c(O)cc2c(=O)c3ccc(O)cc3oc2c1O | · | ? | · | ? | -16% | ·
CCCCCCCCCCOC(=O)C[N+](C)(C)C/C=C(/C)Cl | 14% | 3.7µM* | -9% | -14% | 8.2µM* | 22µM*
COc1cc(NC(=O)Cc2ccc(S(=O)(=O)N3CCOCC3)s2)c(OC)cc1Cl | · | 21µM* | ? | -13% | ? | ·

Screening data deposited in PubChem by National Center for Advancing Translational Sciences (NCATS).
